Bioassay records: PubChem, National Center for Advancing Translational Sciences (NCATS)
ATXN2 expr inh: Primary qHTS for Inhibitors of ATXN expression; Potency, µM (titrated, usually from 57 µM), usual class: inhibitors; 0.72% of 360,000 active; AID 1745845, 2022; HEK-293 ATXN2-luciferase reporter, luminescence, 24 h; note: nearly all actives have a fitted effect of over 55% in size
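ATXN2-luciferase reporter cells (luciferase flanked by upstream and downstream ATXN2 gene portions) were treated 24 h at 37 °C with compounds at up to 57 uM. SteadyGlo luminescence gave expression; GF-AFC fluorescence gave viability.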
TGFb inhibitor: qHTS for Inhibitors of TGF-b | 1.2% of 410,000 active | Potency, µM (doses to about 46.1 µM), usual class: inhibitors | HepG2 CAGA-GFP TGF-b/SMAD3 reporter, GFP fluorescence, 18 h; TGF-beta stimulated, 500 pg/mL final; note: nearly all actives have a fitted effect of over 65% in size
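TGF-beta reporter screen: HEPG2 CAGA-GFP, 1% FBS, 500 pg/mL TGF-beta final, 18 h; per-cell GFP summed per well; curves fitted and categorized by class.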
ATXN viability: Viability Counterscreen for Primary qHTS for Inhibitors of ATXN expression | S2 cells (HEK-293 line with an ATXN2-luciferase reporter) viability, CellTiter-Fluor protease fluorescence, 24 h | Potency, µM (highest dose often 56.7 µM), actives largely listed as cytotoxic | 0.49% of 400,000 active; note: nearly all actives have a fitted effect of over 40% in size
HepG2 viability: qHTS for Inhibitors of TGF-b: Cytotox Counterscreen; HepG2 CAGA-GFP viability, ATP luminescence, 18 h; Potency, µM (titrated, usually from 46.1 µM), usual class: cytotoxic; 0.76% of 410,000 active; AID 588856, 2011
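HepG2 CAGA-GFP cells (1000/well, DMEM with 1% FBS) received compound, then TGF-beta at 500 pg/mL final, and were incubated 18 hours at 37 degrees C. Viability was read by CellTiter-Glo luminescence. Media-only wells were set as complete cell-killing and DMSO as no toxicity.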
D3 ag: qHTS of D3 Dopamine Receptor Agonist: qHTS. D(3) dopamine receptor (Homo sapiens), P35462. AID 652048, 2013. 0.58% of 410,000 active. max activation, %. D3R DiscoveRx beta-arrestin cells, luminescence, 90 min; in the data active = max activation above about 30%
Target sequence (P35462 whole entry, looked up): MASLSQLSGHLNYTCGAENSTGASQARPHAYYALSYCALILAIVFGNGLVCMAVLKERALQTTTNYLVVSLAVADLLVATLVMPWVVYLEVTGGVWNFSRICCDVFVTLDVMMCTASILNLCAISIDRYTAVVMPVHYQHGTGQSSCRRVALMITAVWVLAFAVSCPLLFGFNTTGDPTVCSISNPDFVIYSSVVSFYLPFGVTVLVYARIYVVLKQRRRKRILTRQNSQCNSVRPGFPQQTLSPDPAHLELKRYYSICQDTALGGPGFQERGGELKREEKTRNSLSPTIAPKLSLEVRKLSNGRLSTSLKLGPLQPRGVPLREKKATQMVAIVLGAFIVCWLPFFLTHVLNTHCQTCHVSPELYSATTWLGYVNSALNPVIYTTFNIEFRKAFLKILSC
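Agonist mode: compounds and dopamine controls were applied to plated cells for 90 min at 37 degrees C after an overnight attachment at 1500 cells/well. Luminescent read-out followed 30 - 60 minutes at room temperature with DiscoveRx detection reagent.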
D3 antag: qHTS of D3 Dopamine Receptor Antagonist: qHTS; max response, negative = inhibition, %; D3R cells, DiscoveRx beta-arrestin luminescence, antagonist mode; active compounds read low; D(3) dopamine receptor (Homo sapiens), P35462; 2.5% of 360,000 active; in the data active = max response below about -50%; inconclusive = no clear call, values can overlap the other calls
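Cells plated overnight at 1500 cells/well, then exposed to library compounds with dopamine controls for 90 minutes at 37 degrees C. DiscoveRx reagent added for 30–60 minutes at room temperature; luminescence read, quantitative HTS format.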
Large screens that a line does not name were inactive. Shown are actives, neighbours in structure and some others; about 4.7% of the full set was active somewhere. Unless noted, calls come from the whole dose curve; as a rule, active = well fitted curve in the direction sought with a large enough effect; inconclusive = small, poorly fitted or top-dose-only effect, or another doubt; inactive = no such curve, though single readings can be large; an effect the other way counts as inactive or inconclusive.

O=C(CN(c1ccc(Cl)c(C(F)(F)F)c1)S(=O)(=O)c1ccccc1)N1CCc2ccccc2C1	TGFb inhibitor inconclusive, ATXN viability inconclusive (no result: D3 antag)
Cc1cc(C)nc(N/N=C2/CCCC/C2=C\c2ccccc2)n1	ATXN2 expr inh 0.95µM, TGFb inhibitor inconclusive, ATXN viability inconclusive
Cc1cccc(OCC(O)CN2CCc3ccccc3C2)c1 (configuration not stated)	D3 antag -104 (no result: ATXN2 expr inh)
COc1ccc(C2c3ccc4ccccc4c3Oc3ncn(CCCO)c(=N)c32)cc1OC (configuration not stated)	ATXN2 expr inh inconclusive, TGFb inhibitor 11.2µM, ATXN viability inconclusive
COc1ccc(CN2C3CCCC2CC(NC(=O)Nc2ccccc2)C3)cc1 (configuration not stated)	D3 antag -64
CCN(CCO)CCCOc1ccc2c(Nc3cc(CC(=O)Nc4cccc(F)c4)[nH]n3)ncnc2c1	none (no result: TGFb inhibitor, ATXN viability, HepG2 viability, D3 ag, D3 antag)
CCC1CC=CC2C1C(=O)N(Cc1ccccc1)C2c1ccc(OC)c(Cl)c1 (configuration not stated)	TGFb inhibitor inconclusive (no result: ATXN2 expr inh, ATXN viability, D3 ag, D3 antag)
O=C(NCc1nnc2n1CCN(Cc1cc3c(cc1Cl)OCO3)CC2)C1CCOC1 (configuration not stated)	none (no result: ATXN2 expr inh, TGFb inhibitor, HepG2 viability, D3 ag, D3 antag)
COC(=O)N/N=C/c1cccc([N+](=O)[O-])c1	ATXN viability inconclusive
CN(C)c1ccc(/C=C/c2cc[n+]([O-])c3ccccc23)cc1	none (no result: ATXN2 expr inh, ATXN viability, D3 ag, D3 antag)
CCCCCCSc1cc(-c2nc3cnccn3c2NCc2ccccc2)ccc1OC	TGFb inhibitor inconclusive, D3 ag 51
COc1ccc(CNC(=O)c2ccc3c(c2)N(Cc2ccccc2C)C(=O)c2ccccc2S3=O)cc1 (configuration not stated)	none (no result: ATXN2 expr inh, ATXN viability, D3 antag)
CN(C)c1ccc(/C=C/c2ccc3ccccc3[n+]2[O-])cc1	none (no result: ATXN2 expr inh, ATXN viability, D3 ag, D3 antag)
CCOc1ccccc1NC(=O)CSc1ncc(S(=O)(=O)c2ccc(C)c(C)c2)c(N)n1	TGFb inhibitor 8.9µM (no result: D3 antag)
CCN(CC)CCOc1ccc(Nc2ncc3cc(-c4c(Cl)cccc4Cl)c(=O)n(C)c3n2)cc1	ATXN2 expr inh 1.72µM (no result: TGFb inhibitor, ATXN viability, HepG2 viability, D3 ag, D3 antag)
COc1ccccc1Cn1c(=S)[nH]c2cc(C(=O)N3CCCC3)ccc2c1=O	none
O=C(NCC(c1ccco1)N1CCc2ccccc21)C(=O)Nc1ccccc1F (configuration not stated)	TGFb inhibitor inconclusive, D3 antag inconclusive
Cc1cnc(/C=C/c2ccc(N(C)C)cc2)cn1	none (no result: ATXN2 expr inh, ATXN viability, D3 ag, D3 antag)
Cc1cccc(-n2cc(CNCCc3nc(C)cc(C)n3)c(-c3cccc(F)c3)n2)c1	ATXN2 expr inh 28.2µM, TGFb inhibitor 11.2µM, D3 antag inconclusive (no result: ATXN viability)
O=C(O)C1=CO[C@@H](O[C@@H]2O[C@H](CO)[C@H](O)[C@H](O)[C@H]2O)[C@@H]2C(CO)=CC[C@H]12	none (no result: TGFb inhibitor, ATXN viability, HepG2 viability, D3 ag, D3 antag)
COC(=O)c1c(-c2ccc(Cl)cc2)noc1N1CCN(c2ccc(OC)cc2)CC1	D3 ag 69 (no result: D3 antag)
CCCN(CCC)C(=O)CSc1nnc2cc(C)c3cc(C)cc(C)c3n12	none (no result: ATXN2 expr inh, ATXN viability, D3 antag)
Nc1cccc([N+](=O)[O-])c1	none
COc1ccc(CCC(=O)NC2CCCCC2)cc1	none
COc1ccc(NC(=S)NC(NC(=O)c2ccc(Cl)cc2Cl)C(Cl)(Cl)Cl)c([N+](=O)[O-])c1 (configuration not stated)	ATXN2 expr inh inconclusive, TGFb inhibitor 11µM, ATXN viability inconclusive
CC(C)(C)c1nn(-c2ccccc2)c2[nH]c(=O)c(C=O)cc12	D3 antag -101 (no result: ATXN2 expr inh)
COc1ccc(C(=O)N(Cc2cc3cccc(C)c3nc2N(C)C)CC2CCCO2)cc1 (configuration not stated)	none (no result: ATXN2 expr inh, TGFb inhibitor, HepG2 viability, D3 ag, D3 antag)
Cc1cccc(C)c1N1CCN(CCn2c(=S)[nH]c3ccccc3c2=O)CC1	ATXN viability inconclusive, D3 antag -69
CNC(=O)CN(CCN(CCN(CC(=O)[O-])CC(=O)NC)CC(=O)[O-])CC(=O)[O-].O.[Gd+3]	none (no result: TGFb inhibitor, HepG2 viability, D3 antag)
COC(=O)[C@H](C(C)C)N(Cc1ccccc1)S(=O)(=O)CCN1CCCC1	D3 antag -59
COc1ccc(Nc2c3c(nc4ccc(C)cc24)CCC3)cc1	ATXN2 expr inh inconclusive, TGFb inhibitor inconclusive, ATXN viability inconclusive
Cc1nn(CCC(=O)NNC(=S)NCC(C)C)c(C)c1Br	TGFb inhibitor inconclusive, D3 antag -103.8
CC1(C(=O)NCc2ccc(F)c(F)c2)Cc2c(-c3cccc(C(F)(F)F)c3)ccnc2O1 (configuration not stated)	TGFb inhibitor inconclusive
Cc1nc2c(cc1N)nc(C)n2Cc1ccccc1	D3 antag -51
COC(=O)[C@@]1(Cc2ccc(F)cc2)[C@H]2c3cc(C(=O)N(C)C)n(Cc4nc5ccccc5[nH]4)c3C[C@H]2CN1C(=O)c1ccccc1	TGFb inhibitor inconclusive, D3 antag -68
CC(C)Oc1ccc(CNC(=O)c2ccc3c(c2)N(Cc2ccc(F)cc2)CCS3)cc1	none (no result: ATXN2 expr inh, TGFb inhibitor, ATXN viability, D3 antag)
CCN1CCN(S(=O)(=O)c2cc(OCC(=O)NC3CCCCC3)c(C)cc2Cl)CC1	TGFb inhibitor inconclusive, D3 antag -70
O=C(Cn1cc(SCc2ccc(F)cc2)c2ccccc21)N1CCCCCC1	none (no result: ATXN2 expr inh, ATXN viability, D3 antag)
Cc1ccc(Nc2nc(N)nc(CCl)n2)cc1	ATXN2 expr inh 11.2µM, TGFb inhibitor inconclusive (no result: ATXN viability)
COc1cccc(OCC(O)CN2CCc3ccccc3C2)c1 (configuration not stated)	D3 antag -91
Cc1ccc2c(c1)c1c(n2CC(O)CN2CCCCCC2)CCCC1 (configuration not stated)	ATXN viability inconclusive, D3 antag -68
O=C(c1cccs1)N1CCC(c2ccccc2)C1 (configuration not stated)	D3 antag -59
Cc1ccc2nc(CN3CCN(S(=O)(=O)c4ccc(C(C)C)cc4)CC3)oc2c1	TGFb inhibitor inconclusive, ATXN viability inconclusive (no result: D3 antag)
CCCCOc1ccccc1NC(=O)Cn1c(-c2nonc2N)nc2ccccc21	ATXN2 expr inh inconclusive, TGFb inhibitor inconclusive, ATXN viability 14µM
Cc1cc(F)ccc1-c1cc(C(=O)Nc2ccc(F)cc2)[nH]n1	D3 antag -58
CCOc1ccc(OCC)c(Nc2nc3ccc(Cl)cc3n3cnnc23)c1	none (no result: ATXN2 expr inh, TGFb inhibitor, ATXN viability, D3 antag)
COc1ccccc1C(=O)NCCc1csc(-c2ccc(C(F)(F)F)cc2)n1	TGFb inhibitor 8.9µM (no result: ATXN2 expr inh, ATXN viability, D3 antag)
O=C(c1cccc(Cl)c1)N1CCN(c2ccc3c(c2)C2CC3CCN2C(=O)OCc2ccccc2)CC1 (configuration not stated)	TGFb inhibitor 11µM, ATXN viability inconclusive
Cc1ccc(S(=O)(=O)Nc2ccc(-c3csc(-c4ccccc4)n3)cc2)cc1	TGFb inhibitor inconclusive, ATXN viability inconclusive, HepG2 viability 13µM
CN1CCN(C(=O)c2ccc(S(=O)(=O)N(C)c3ccccc3)cc2)CC1	none (no result: ATXN2 expr inh)
Cc1c(C)n(Cc2ccc(F)cc2)c2ccc(C(=O)NCc3ccco3)cc12	none (no result: ATXN2 expr inh, ATXN viability, D3 antag)
CC(=O)OCC(=O)[C@@]1(O)[C@H](OC(C)=O)C[C@H]2[C@@H]3CCC4=CC(=O)C=C[C@]4(C)[C@@]3(F)[C@@H](O)C[C@@]21C	none (no result: TGFb inhibitor, HepG2 viability, D3 antag)
